Assay outcomes from PubChem BioAssay.
Hits are enriched below; roughly 19% of the tested compounds scored in any of these assays.
TDP1 inh: blocks human tyrosyl-DNA phosphodiesterase 1; Q9NUW8; recombinant TDP1, AlphaScreen DNA substrate cleavage; Potency, µM (top dose mostly 130 µM), inactives show at the top dose activity change, negative = inhibition, actives largely listed as inhibitors; 350,000 compounds, 0.28% hits; AID 485290; further: potency means the concentration at half of the fitted maximal effect; on the % scale 0 is the no-effect control and ±100 the full control effect; nearly all actives have a fitted effect of over 40% in size
Target sequence (Q9NUW8 whole entry, looked up): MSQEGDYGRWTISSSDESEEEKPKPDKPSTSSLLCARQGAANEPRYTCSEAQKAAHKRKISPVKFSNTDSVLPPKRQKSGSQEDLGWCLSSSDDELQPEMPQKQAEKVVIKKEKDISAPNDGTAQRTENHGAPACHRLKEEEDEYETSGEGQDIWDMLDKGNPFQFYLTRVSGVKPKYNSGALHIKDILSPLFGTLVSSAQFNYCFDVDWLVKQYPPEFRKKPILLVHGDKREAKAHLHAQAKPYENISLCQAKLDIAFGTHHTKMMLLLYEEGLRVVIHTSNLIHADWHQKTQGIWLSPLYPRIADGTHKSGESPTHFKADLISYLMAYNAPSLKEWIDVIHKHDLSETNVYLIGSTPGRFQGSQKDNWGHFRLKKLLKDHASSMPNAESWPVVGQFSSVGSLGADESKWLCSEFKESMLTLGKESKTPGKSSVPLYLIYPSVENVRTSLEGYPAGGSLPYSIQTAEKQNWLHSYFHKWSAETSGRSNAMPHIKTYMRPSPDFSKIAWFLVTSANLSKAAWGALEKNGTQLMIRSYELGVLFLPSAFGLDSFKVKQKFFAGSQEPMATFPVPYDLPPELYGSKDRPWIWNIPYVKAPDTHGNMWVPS
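Recombinant E. coli-expressed Tdp1 (1 nM) preincubated with compound 15 min at RT, then 5'-biotin/3'-phosphotyrosine-FITC DNA substrate (15 nM) added for 5 min. AlphaScreen beads (10 ug/ml) added, 10 min RT; tyrosine-FITC cleavage read as signal loss.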
DT40 TDP1 no CPT: qHTS for Inhibitors of human tyrosyl-DNA phosphodiesterase 1 (TDP1): qHTS in cells in absence of CPT. DT40 Tdp1-/- hTDP1 cells, no CPT, ATP luminescence, 48 h. Potency, µM (titrated, usually from 46.2 µM), for the others: top-dose activity change, negative = growth inhibition, usual class: inhibitors. 420,000 compounds, 15% hits. AID 686978, 2013; further: potency means the concentration at half of the fitted maximal effect; on the % scale 0 is the no-effect control and ±100 the full control effect; nearly all actives have a fitted effect of over 55% in size
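No-CPT arm: Tdp1-/-;hTDP1 DT40 cells (400/well) plus compounds, incubated ≥48 hr at 37 °C. Readout CellTiter-Glo luminescence.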
IL-1B inflam inh: blocks inflammasome-driven IL-1 beta release; 360,000 compounds, 4.7% hits; THP-1 LPS/ATP IL-1B secretion, AlphaLISA, 16 h; stronger effect = lower value; AID 743279; activity change, % at 57.5 µM; in the data active means activity change below about -50%; inconclusive means mostly about -30% to -49%; further: on the % scale 0 is the no-effect control and ±100 the full control effect
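THP-1 cells pretreated 1 hr with compounds (up to 57.5 uM final), then stimulated with LPS (250 ng/mL final) plus ATP (1.25 mM final); secreted IL-1B measured by AlphaLISA after 16 hr, decreased signal indicating inhibition.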
HepG2 viability: counter-screen for TGF-b inhibitors: cytotoxicity in HepG2 cells | HepG2 CAGA-GFP viability, ATP luminescence, 18 h | Potency, µM (series often up to 46.1 µM), for inactives: top-dose activity change, negative = cytotoxicity, actives largely listed as cytotoxic | 410,000 compounds, 0.76% hits; further: potency means the concentration at half of the fitted maximal effect
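CellTiter-Glo luminescence gave cytotoxicity after 18 hours at 37 degrees C. The cells were HepG2 CAGA-GFP in 1% FBS DMEM, stimulated with 500 pg/mL TGF-beta after compound addition. %Activity was normalised to no-cell wells (complete cell-killing) and DMSO (no toxicity), and curves were fitted and classified.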
TGFb SMAD3 inh: TGF-b pathway inhibition. HepG2 CAGA-GFP TGF-b/SMAD3 reporter, GFP fluorescence, 18 h; TGF-beta stimulated, 500 pg/mL final. Potency, µM (titrated, usually from 46.1 µM), for the others: at the highest dose activity, negative = inhibition, most hits filed as inhibitors. 410,000 compounds, 1.2% hits. AID 588855; further: potency means the concentration at half of the fitted maximal effect; on the % scale 0 is the no-effect control and ±100 the full control effect; nearly all actives have a fitted effect of over 65% in size
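Read-out: total well GFP (ex488/em500-530) summed from mean per-cell fluorescence. Cells: HEPG2 CAGA-GFP, 1% FBS DMEM, 18 h at 37 degrees C with 500 pg/mL final TGF-beta. Unstimulated wells served as the full-inhibition control; stimulated DMSO wells = 0%.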
TDP1 cell CPT: growth inhibition of DT40 Tdp1-/-;hTDP1 cells with camptothecin (screen for TDP1 inhibitors). AID 686979. chicken DT40 Tdp1-/-;hTDP1 cells + 20 nM CPT, ATP luminescence, 48 h. Potency, µM (doses to about 46.2 µM), for the others: at the top dose activity change, negative = growth inhibition, usual class: inhibitors. 420,000 compounds, 12% hits; further: potency means the concentration at half of the fitted maximal effect; on the % scale 0 is the no-effect control and ±100 the full control effect; nearly all actives have a fitted effect of over 55% in size
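Cell growth measured by CellTiter-Glo luminescence after a minimum 48 h, 37 C compound exposure with 20 nM CPT in Tdp1-knockout DT40 cells stably expressing hTDP1, seeded 400/well; qHTS titration format.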
* = called active by the depositor; i = inactive; u = inconclusive; x = no result shown; [ ] = another dose, or the depositor's remark. Unless noted, the call rests on the fitted dose curve; in most records, active means well fitted curve in the direction sought with a large enough effect; inconclusive means small, poorly fitted or top-dose-only effect, or another doubt; inactive means no such curve, though single readings can be large; an effect the other way counts as inactive or inconclusive.

SMILES	TDP1 inh	DT40 TDP1 no CPT	IL-1B inflam inh	HepG2 viability	TGFb SMAD3 inh	TDP1 cell CPT
O=C1C2=C(NC(=S)NC2c2ccc(Cl)cc2)NC(c2ccc(Cl)cc2)N1c1ccc(Cl)cc1 (stereo unspecified)	2%	u	-101*	-112%	u	u
N#C/C(=C/c1ccc(OCc2ccc(C(=O)O)cc2)cc1)C(=O)Nc1ccccc1	x	-26%	u	17%	15%	-25%
CCc1ccc(-n2nc(C)c3c(C(=O)Nc4ccc(Cl)cc4)cc(C)nc32)cc1	0%	13µM*	x	-2%	6%	u
O=C(NCc1ccccc1)[C@@H]1CCCN1C(=O)[C@@H]1CCCN1C(=O)c1cccs1	x	-41%	-57*	x	x	-44%
Cc1cccc(C(=O)N(Cc2nc3ccccc3c(=O)[nH]2)C2CCCCC2)c1	5%	u	0	-15%	0%	u
Cc1nn(-c2ccc(F)cc2)c2nc(N)c(C#N)c(-c3ccc(O)c(O)c3)c12	x	23µM*	-7	-52%	u	16µM*
O=C(N/N=C/C(Br)=C\c1ccccc1)c1ccco1	4%	9.2µM*	u	-22%	7%	6.5µM*
CCn1cc2nc(SCC(=O)Nc3ccc(OC)cc3OC)n(Cc3ccc(Cl)cc3)c(=O)c2n1	7%	18µM*	x	-25%	9%	21µM*
CC1=Nc2cc(C(=O)NC3CCCC3)ccc2Sc2ccc(Cl)cc21	8%	0.58µM*	x	-6%	u	0.82µM*
Cc1cn([C@H]2C[C@H](F)[C@@H](CO)O2)c(=O)[nH]c1=O	x	17µM*	x	x	x	6.7µM*
O=[N+]([O-])c1cc(Cl)cc(/C=N\Nc2ccccn2)c1O	13%	5.2µM*	126	-44%	u	5.2µM*
CCCCOc1ncnc2c1[nH]c1ccc(OC)cc12	-2%	u	23	3%	20%	u
Cc1cc(C)c(S(=O)(=O)N2CCN(C(=O)c3ccc4c(c3)OCO4)CC2)c(C)c1	0%	u	-60*	-36%	u	-20%
COc1ccc(C)cc1NS(=O)(=O)c1ccc(Cl)nc1	1%	12%	0	-23%	-2%	-19%
CCN1CCc2c(sc(-n3cccc3)c2C(C)NC(=O)Nc2ccc(Br)cc2)C1 (stereo unspecified)	11%	13µM*	x	14µM*	10µM*	16µM*
Cc1cccc(C)c1NC(=O)CN(C)C(=O)c1cccc(S(=O)(=O)N2CCN(c3ccc(F)cc3)CC2)c1	13%	7.3µM*	-19	-21%	0%	12µM*
O=C(/C=C/c1ccccc1)/C=C/c1ccccc1	x	x	-98*	-17%	u	5.2µM*
Cc1cccc(N2CCN(C(=O)CN3C(=O)CSc4c3c(C)nn4-c3ccccc3)CC2)c1C	1%	u	x	1%	u	u
CCOc1ccccc1-n1c(SCC(=O)NC(C)(C)C)nnc1-c1ccoc1C	7%	-10%	5	-21%	u	-15%
CCOC(=O)C1CCCN(C(=O)COc2ccc(C(=O)c3ccccc3)cc2)C1 (stereo unspecified)	5%	23µM*	9	-1%	0%	23µM*
O=C(Nc1nc2n(n1)C(c1ccc(F)cc1)C=C(c1ccc(Cl)cc1)N2)c1ccc([N+](=O)[O-])cc1 (stereo unspecified)	9%	5.2µM*	x	-32%	-19%	5.8µM*
COc1ccc(CNC(=O)C2=C(C)C(=O)OC23CCCCC3)cc1OC	-2%	u	x	-9%	u	-15%
Cn1nc(C(=O)Nc2cccnc2)c2ccccc2c1=O	1%	u	-16	1%	27%	u
CCN(CC(=O)NCc1ccc(Cl)cc1)C(=O)C(C)Sc1ccccc1 (stereo unspecified)	1%	-8%	4	1%	-17%	u
Cc1ccc(CNC(=O)C2CCCN(S(=O)(=O)c3cccc4nsnc34)C2)cc1 (stereo unspecified)	5%	-14%	x	-2%	-11%	0%
SMILES	TDP1 inh	DT40 TDP1 no CPT	IL-1B inflam inh	HepG2 viability	TGFb SMAD3 inh	TDP1 cell CPT
COc1ccc(C(O)c2nc(-c3ccc(Cl)cc3)cs2)cc1 (stereo unspecified)	x	u	-25	-19%	-25%	-61%
CCOC(=O)c1c(NC(=O)CSc2nnnn2-c2ccccc2)sc2c1CC(C)(C)NC2(C)C	8%	u	-62*	-36%	-24%	16µM*
Cc1ccc(S(=O)(=O)N2CCC(=O)N([C@H](COCc3cccc(C(F)(F)F)c3)C(C)C)CC2)cc1	x	16µM*	24	x	x	u
N#Cc1ccc(Nc2nc(-c3ccc(O)cc3O)cs2)cc1C(F)(F)F	6%	10µM*	-101*	-110%	u	13µM*
CCOC(=O)c1cn(Cc2c(C)c(C)c(C)c(C)c2C)nn1	5%	23µM*	22	-10%	16%	16µM*
CC1(C(=O)NCc2cccs2)Cc2c(-c3ccc(C(N)=O)cc3)ccnc2O1 (stereo unspecified)	x	3.3µM*	43	1%	24%	2.6µM*
CCCCN1C2=NCCCN2c2ccccc21	1%	u	14	-2%	-15%	u
COc1ccc(C)cc1NC(=O)C1CCN(S(=O)(=O)Cc2ccccc2)CC1	6%	3%	x	-16%	-5%	6%
Nc1cccc2[nH]cnc12	x	0%	x	-9%	-18%	-5%
CCc1nc2ccccc2c(C(=O)OCc2nnc(-c3ccccc3)o2)c1C	-1%	u	2	-59%	4%	18µM*
O=C(OCc1ccccc1)/C(=C/c1cccc2ccccc12)NC(=O)c1ccccc1	3%	u	15	-9%	3%	7%
CCCn1c(SCC(O)c2cccc(OC)c2)nc2ccccc21 (stereo unspecified)	0%	u	x	-1%	-11%	u
CN1CCN(C(=S)c2cn(Cc3ccccc3)c3ccccc23)CC1	10%	-25%	23	-21%	-1%	u
CCOC(=O)c1c(S(=O)(=O)N2CCCC(C(=O)Nc3cccc(CC)c3)C2)c(C)n(CC)c1C (stereo unspecified)	3%	u	x	-32%	u	18µM*
Cc1oc(-c2cccc(Cl)c2)nc1CS(=O)(=O)CC(=O)NC1CCCC1	-2%	-4%	18	2%	-4%	-4%
